Experimental data reported in PubChem BioAssay AID1159580 (chemical genetic matrix, 2015).
Several values for one entry are separate records, joined by “and”; a condition that tells them apart may be missing. Equal entries are not always repeated. Screen size: about 5,500 compounds; about 2,000 (36%) were called active. Not shown: some 18% with an inconclusive outcome. Cut-off read from the data, not from the text of the source: active = normalized growth mostly below about 0.91 (no sharp cut-off); inconclusive = no clear call, values can overlap the other calls; inactive = mostly above about 0.92. The list shows a part of the results.

Assay: chemical genetic growth profiling, strain panel (AID 1159580);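 note: tested at 20 µM; growth read once vehicle control cultures reached saturation at 30 °C; 1 = growth at the plate median or of vehicle wells; lower values mean less growth of the strain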
Conditions: S. cerevisiae deletion strains, growth OD

Measured: normalized growth

CC(=O)Oc1cc(-c2coc3cc(OC(C)=O)c(OC(C)=O)c(OC(C)=O)c3c2=O)cc(OC(C)=O)c1OC(C)=O
active: locus YAL013W, strain DEP1, stronger effect = lower value 0.67 | locus YAL021C, strain ccr4, stronger effect = lower value 0.81 | locus YAL026C, strain drs2, stronger effect = lower value 0.836 | locus YBL061C, strain skt5, stronger effect = lower value 0.919 | locus YBR023C, strain chs3, stronger effect = lower value 0.841 | locus YBR229C, strain ROT2, stronger effect = lower value 0.89 | locus YBR231C, strain swc5, stronger effect = lower value 0.772 | locus YCL029C, strain bik1, stronger effect = lower value 0.674 | locus YDL035C, strain GPR1, stronger effect = lower value 0.83 | locus YDL074C, strain BRE1, stronger effect = lower value 0.643 | locus YDL101C, strain DUN1, stronger effect = lower value 0.438 | locus YDL192W, strain arf1, stronger effect = lower value 0.899 | locus YDR069C, strain doa4, stronger effect = lower value 0.752 | locus YDR101C, strain arx1, stronger effect = lower value 0.827 | locus YDR137W, strain rgp1, stronger effect = lower value 0.795 | locus YDR162C, strain NBP2, stronger effect = lower value 0.717 | locus YDR297W, strain sur2, stronger effect = lower value 0.914 | locus YDR334W, strain swr1, stronger effect = lower value 0.834 | locus YDR335W, strain msn5, stronger effect = lower value 0.851 | locus YDR502C, strain sam2, stronger effect = lower value 0.898 | locus YEL003W, strain gim4, stronger effect = lower value 0.877 | locus YEL037C, strain rad23, stronger effect = lower value 0.88 | locus YER015W, strain faa2, stronger effect = lower value 0.894 | locus YER111C, strain swi4, stronger effect = lower value 0.469 | locus YER155C, strain BEM2, stronger effect = lower value 0.913 | locus YFR010W, strain ubp6, stronger effect = lower value 0.881 | locus YGL086W, strain mad1, stronger effect = lower value 0.887 | locus YGL173C, strain kem1, stronger effect = lower value 0.85 | locus YGL248W, strain PDE1, stronger effect = lower value 0.845 | locus YGL253W, strain hxk2, stronger effect = lower value 0.862 | locus YGR135W, strain pre9, stronger effect = lower value 0.871 | locus YGR229C, strain SMI1, stronger effect = lower value 0.302 | locus YHR027C, strain rpn1, stronger effect = lower value 0.885 | locus YHR079C, strain IRE1 (second series), stronger effect = lower value 0.794 | locus YHR129C, strain ARP1, stronger effect = lower value 0.844 | locus YHR142W, strain chs7, stronger effect = lower value 0.82 | locus YHR200W, strain rpn10, stronger effect = lower value 0.914 | locus YIL066C, strain RNR3, stronger effect = lower value 0.834 | locus YIL073C, strain SPO22, stronger effect = lower value 0.602 | locus YJL164C, strain tpk1, stronger effect = lower value 0.893 | locus YJL187C, strain SWE1 (second series), stronger effect = lower value 0.273
0.179 (active) and 1.03 (inactive): locus YJL095W, strain BCK1, stronger effect = lower value
inactive: locus YAL030W, strain snc1, stronger effect = lower value 0.969 | locus YBR009C, strain hhf1, stronger effect = lower value 0.934 | locus YBR021W, strain FUR4, stronger effect = lower value 0.854 | locus YBR171W, strain sec66, stronger effect = lower value 0.936 | locus YBR279W, strain paf1, stronger effect = lower value 0.937 | locus YCL011C, strain gbp2, stronger effect = lower value 0.93 | locus YCL016C, strain dcc1, stronger effect = lower value 0.948 | locus YCL069W, strain vba3, stronger effect = lower value 0.96 | locus YCR088W, strain abp1, stronger effect = lower value 0.977 | locus YDL005C, strain med2, stronger effect = lower value 0.985 | locus YDL040C, strain nat1, stronger effect = lower value 0.987 | locus YDL185W, strain tfp1, stronger effect = lower value 0.978 | locus YDR001C, strain nth1, stronger effect = lower value 0.977 | locus YDR159W, strain sac3, stronger effect = lower value 0.863 | locus YDR195W, strain ref2 0.947 | locus YDR318W, strain mcm21, stronger effect = lower value 0.967 | locus YDR388W, stronger effect = lower value 0.978 | locus YDR392W, strain spt3, stronger effect = lower value 0.938 | locus YEL061C, strain CIN8 (second series), stronger effect = lower value 0.946 | locus YER016W, strain bim1, stronger effect = lower value 0.972 | locus YER110C, stronger effect = lower value 1.05 | locus YER155C, strain BEM2 (second series), stronger effect = lower value 0.906 | locus YER167W, strain BCK2, stronger effect = lower value 0.949 | locus YGL078C, strain dbp3, stronger effect = lower value 1.01 | locus YGL167C, strain pmr1, stronger effect = lower value 0.956 | locus YGL227W, strain vid30, stronger effect = lower value 0.996 | locus YGL240W, strain doc1, stronger effect = lower value 0.975 | locus YGR252W, strain gcn5, stronger effect = lower value 0.873 | locus YHR013C, strain ard1, stronger effect = lower value 0.877 | locus YHR030C, strain SLT2, stronger effect = lower value 1.05 | locus YHR079C, strain IRE1, stronger effect = lower value 1.07 | locus YHR094C, strain hxt1, stronger effect = lower value 1.03 | locus YIL125W, strain kgd1, stronger effect = lower value 1.03 | locus YIR030C, strain dcg1, stronger effect = lower value 0.974 | locus YJL092W, strain hpr5, stronger effect = lower value 0.964 | locus YJL095W, strain BCK1 (second series), stronger effect = lower value 0.945 | locus YJL115W, strain asf1, stronger effect = lower value 0.978 | locus YJL129C, strain trk1, stronger effect = lower value 0.942 | locus YJL134W, strain LCB3, stronger effect = lower value 0.936 | locus YJL154C, strain vps35, stronger effect = lower value 0.978 | locus YJL166W, strain qcr8, stronger effect = lower value 0.906 | locus YJL168C, strain set2, stronger effect = lower value 1.01 | locus YJL187C, strain SWE1, stronger effect = lower value 0.945 | locus YJR066W, strain TOR1, stronger effect = lower value 0.971
